Measured values reported in PubChem BioAssay (EPA / NIEHS).
Active and inactive are the calls of the source. The calls were made as follows: active = hit-call score of the fitted dose curve at least 0.9, where 1 is the maximum; inactive = score below 0.9.

What was measured:
[1] = target: CCAAT/enhancer-binding protein beta (Homo sapiens) (UniProt P17676); test: ATG_C_EBP_CIS: Attagene CIS-FACTORIAL HepG2 Assay for human CCAAT/Enhancer Binding Protein (C/EBP) beta (AID 2282927); conditions: HepG2 Attagene cis-factorial transcription factor reporter; actives raise or lower the signal
Sequence of CCAAT/enhancer-binding protein beta (Homo sapiens) (P17676 whole entry, looked up, the tested form may be a part): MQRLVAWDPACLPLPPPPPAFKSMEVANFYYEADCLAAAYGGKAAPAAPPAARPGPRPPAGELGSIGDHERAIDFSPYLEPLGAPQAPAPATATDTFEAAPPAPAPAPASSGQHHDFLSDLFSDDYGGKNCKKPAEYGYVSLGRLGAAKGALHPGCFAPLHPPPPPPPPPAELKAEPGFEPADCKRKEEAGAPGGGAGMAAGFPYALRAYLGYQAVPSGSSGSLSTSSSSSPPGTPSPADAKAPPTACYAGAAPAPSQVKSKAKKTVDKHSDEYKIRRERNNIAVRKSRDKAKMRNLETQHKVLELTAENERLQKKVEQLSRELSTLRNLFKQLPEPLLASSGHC
Method in brief: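 Chemical-treated HepG2 cells (24 h) bearing cis-regulated reporter constructs were processed for total RNA, then reverse transcription, PCR amplification, fluorescent primer extension and fragment analysis; gain- and loss-of-signal were fitted against DMSO.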

[2] = ATG_CMV_CIS: Attagene CIS-FACTORIAL HepG2 Assay for human CMV (Internal Marker) (AID 2282928); conditions: HepG2 CMV promoter reporter, transcription factor profiling; actives raise or lower the signal;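 also: endpoint acts as a background internal control marker rather than a target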
Method in brief: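 Endogenous transcription factor activity read in HepG2 via transfected cis-promoter reporter units. After 24 h dosing, reporter mRNA measured by RT-PCR/capillary electrophoresis; gain or loss of signal fit relative to DMSO.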

[3] = ATG_DR4_LXR_CIS: Attagene CIS-FACTORIAL HepG2 Assay for human Liver X Receptor (LXR), DR4 submotif (AID 2282929); conditions: HepG2 Attagene DR4 cis-reporter, mRNA transcription; actives raise or lower the signal
Method in brief: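 Total RNA from 24 h-treated, MRTU-transfected HepG2 cells underwent reverse transcription, PCR, fluorescent primer extension and restriction digestion before capillary electrophoresis. Both increases and decreases in reporter signal were fitted against DMSO.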

[4] = ATG_AP_1_CIS: Attagene CIS-FACTORIAL HepG2 Assay for human Activator Protein 1 (AP-1) (AID 2282931); conditions: HepG2 Attagene cis-factorial AP-1 reporter mRNA; actives raise or lower the signal
Method in brief: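 HepG2, transient cis-reporter transfection; 24 h; readout RT-PCR/CE fluorescence; DMSO baseline, gain and loss fitted.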

[5] = ATG_AP_2_CIS: Attagene CIS-FACTORIAL HepG2 Assay for human Activator Protein 2 (AP-2) (AID 2282932); conditions: HepG2 AP-2 cis-reporter, Attagene transcription factor profiling; actives raise or lower the signal
Method in brief: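 HepG2 cells were transiently transfected with multiple cis-promoter reporter transcription units and dosed for 24 h. Reporter mRNA was measured by RT-PCR with capillary electrophoresis fluorescence; bidirectional fits relative to DMSO baseline.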

[6] = ATG_BRE_CIS: Attagene CIS-FACTORIAL HepG2 Assay for human Bone Morphogenetic Protein (BMP) Response Element (BRE) (AID 2282933); conditions: HepG2 BMP response element reporter, Attagene transcription factor profiling; actives raise or lower the signal
Method in brief: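 HepG2 cells transiently transfected with CIS reporter units (endogenous TF activity, BMP response element), dosed 24 h. Reporter mRNA quantified by RT-PCR, fluorescent labelling and capillary electrophoresis; bidirectional fit vs DMSO baseline.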

[7] = target: Transcription factor E2F1 (Homo sapiens) (UniProt Q01094); test: ATG_E2F_CIS: Attagene CIS-FACTORIAL HepG2 Assay for human E2F Transcription Factor 1 (AID 2282935); conditions: HepG2 Attagene cis-reporter, E2F reporter RNA transcripts; actives raise or lower the signal
Sequence of Transcription factor E2F1 (Homo sapiens) (Q01094 whole entry, looked up): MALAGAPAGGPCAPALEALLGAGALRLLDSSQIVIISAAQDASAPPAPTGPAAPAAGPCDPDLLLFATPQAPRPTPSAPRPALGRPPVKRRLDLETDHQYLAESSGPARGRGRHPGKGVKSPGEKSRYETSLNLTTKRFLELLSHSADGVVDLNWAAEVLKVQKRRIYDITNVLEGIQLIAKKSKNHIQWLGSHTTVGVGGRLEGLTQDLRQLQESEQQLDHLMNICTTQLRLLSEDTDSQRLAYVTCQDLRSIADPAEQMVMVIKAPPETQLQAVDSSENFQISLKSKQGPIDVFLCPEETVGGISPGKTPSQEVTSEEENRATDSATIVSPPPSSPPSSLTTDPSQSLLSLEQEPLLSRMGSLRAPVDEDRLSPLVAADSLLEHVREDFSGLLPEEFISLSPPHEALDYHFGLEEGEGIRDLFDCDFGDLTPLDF
Method in brief: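 HepG2 cells transiently transfected with multiplexed cis-element reporter units, dosed for 24 h. Reporter mRNA measured by RT-PCR, 6-FAM primer-extension labeling, HpaI digestion and capillary electrophoresis; bidirectional fit versus DMSO baseline.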

[8] = ATG_E_Box_CIS: Attagene CIS-FACTORIAL HepG2 Assay for human Enhancer Box (E-box) (AID 2282936); conditions: HepG2 E-box cis-reporter transcription, actives raise or lower the signal
Method in brief: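 HepG2 cells transiently transfected with multiplexed cis-element reporter units sensing endogenous transcription factor activity; 24 h compound exposure. Reporter mRNA measured by RT-PCR, 6-FAM primer extension, HpaI digestion and capillary electrophoresis; bidirectional fit versus DMSO.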

[9] = ATG_M_61_CIS: Attagene CIS-FACTORIAL HepG2 Assay for M61 Transcription Factor (Internal Marker) (AID 2282937); conditions: HepG2 Attagene CIS-FACTORIAL M61 internal marker reporter; actives raise or lower the signal
Method in brief: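 Transfect HepG2 with MRTUs; dose 24 h; isolate RNA; reverse-transcribe with DNase I treatment; PCR-amplify, FAM-label and cut with HpaI for 2 h at 37 C; resolve by CE. Bidirectional fitting against DMSO.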

[10] = ATG_EGR_CIS: Attagene CIS-FACTORIAL HepG2 Assay for human Early Growth Response 1 (EGR1) (AID 2282938); conditions: HepG2 Attagene CIS-FACTORIAL EGR reporter mRNA; actives raise or lower the signal
Method in brief: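 After a 24 h treatment of transiently transfected HepG2 cells, total RNA was reverse-transcribed and reporter sequences PCR-amplified, labelled and run on capillary electrophoresis. Reporters sit under cis-regulatory promoters sensing endogenous factors.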

[11] = ATG_Ets_CIS: Attagene CIS-FACTORIAL HepG2 Assay for human Erythroblast Transformation Specific (ETS) (AID 2282941); conditions: HepG2 ETS cis-reporter transcription, actives raise or lower the signal
Method in brief: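 Steps: transfect HepG2 with multiple reporter units; treat compound 24 h; isolate RNA, DNase-treat, reverse-transcribe; PCR-amplify, label with 6-FAM, digest with HpaI; separate by capillary electrophoresis. Activity fitted both directions versus DMSO.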

[12] = ATG_GATA_CIS: Attagene CIS-FACTORIAL HepG2 Assay for human GATA Binding Protein (AID 2282944); conditions: HepG2 GATA cis-element reporter, Attagene multiplex mRNA; actives raise or lower the signal
Method in brief: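 HepG2 cells transiently transfected with multiplexed cis-element reporter units measure endogenous GATA activity; after 24 h compound exposure, reporter mRNA quantified by RT-PCR and capillary electrophoresis. Changes fitted in both directions vs DMSO.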

[13] = ATG_GLI_CIS: Attagene CIS-FACTORIAL HepG2 Assay for human Zinc Finger Protein GLI1 (AID 2282945); conditions: HepG2, Attagene cis-factorial reporter mRNA, GLI element; actives raise or lower the signal
Method in brief: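 HepG2 cells transiently transfected with cis-promoter multiplexed reporter units report endogenous transcription factor activity. After 24 h chemical exposure, reporter mRNA was quantified by RT-PCR, 6-FAM labelling, HpaI digestion and capillary electrophoresis, with bidirectional fitting against DMSO.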

[14] = ATG_ISRE_CIS: Attagene CIS-FACTORIAL HepG2 Assay for human Interferon Regulatory Factor 1 (IRF1) binding to an Interferon-Stimulated Response Element (ISRE) (AID 2282948); conditions: HepG2 ISRE cis-reporter (Attagene), mRNA transcription readout; actives raise or lower the signal
Method in brief: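 Transfected HepG2 (multiple reporter transcription units, cis elements) dosed 24 h. RNA → oligo(dT) RT → PCR → 6-FAM primer extension → HpaI → CE. DMSO = negative control/baseline.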

[15] = ATG_M_32_CIS: Attagene CIS-FACTORIAL HepG2 Assay for M32 Transcription Factor (Internal Marker) (AID 2282949); conditions: HepG2 Attagene cis-factorial M32 reporter, mRNA; actives raise or lower the signal;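 also: background control marker of the multiplexed CIS panel rather than a real target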
Method in brief: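 Internal background marker read-out: RT-PCR/capillary electrophoresis fluorescence of reporter transcripts from transiently transfected HepG2 cells after 24 h chemical exposure. Activity fitted bidirectionally relative to DMSO negative control.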

[16] = ATG_M_06_CIS: Attagene CIS-FACTORIAL HepG2 Assay for M06 Transcription Factor (Internal Marker) (AID 2282950); conditions: HepG2 Attagene CIS-FACTORIAL M06 internal marker reporter; actives raise or lower the signal
Method in brief: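 Internal background marker within multiplexed cis-reporter HepG2 system. Cells transiently transfected, dosed 24 h; reporter mRNA measured by RT-PCR, HpaI digestion and capillary electrophoresis. Bidirectional fit relative to DMSO.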

[17] = target: Hepatocyte nuclear factor 6 (Homo sapiens) (UniProt Q9UBC0); test: ATG_HNF6_CIS: Attagene CIS-FACTORIAL HepG2 Assay for human Hepatocyte Nuclear Factor 6 (HNF6) (AID 2282952); conditions: HepG2 Attagene cis-factorial HNF6 reporter transcription; actives raise or lower the signal
Sequence of Hepatocyte nuclear factor 6 (Homo sapiens) (Q9UBC0 whole entry, looked up): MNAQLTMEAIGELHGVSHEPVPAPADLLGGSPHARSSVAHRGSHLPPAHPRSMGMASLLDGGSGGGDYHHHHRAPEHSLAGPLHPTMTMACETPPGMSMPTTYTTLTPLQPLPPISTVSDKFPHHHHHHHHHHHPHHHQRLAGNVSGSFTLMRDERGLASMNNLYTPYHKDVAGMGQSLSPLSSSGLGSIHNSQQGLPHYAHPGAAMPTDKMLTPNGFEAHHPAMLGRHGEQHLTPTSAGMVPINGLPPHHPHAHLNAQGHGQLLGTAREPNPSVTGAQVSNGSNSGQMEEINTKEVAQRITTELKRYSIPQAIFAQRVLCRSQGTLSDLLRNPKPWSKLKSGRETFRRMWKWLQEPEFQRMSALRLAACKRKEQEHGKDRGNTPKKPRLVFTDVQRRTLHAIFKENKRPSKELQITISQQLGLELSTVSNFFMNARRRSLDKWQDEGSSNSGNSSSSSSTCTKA
Method in brief: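 Transiently transfected HepG2 cells expressing cis-regulated reporter transcription units were exposed to chemical for 24 h in a 24-well format. Reporter transcript abundance was determined by fluorescence capillary electrophoresis.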

[18] = ATG_MRE_CIS: Attagene CIS-FACTORIAL HepG2 Assay for human Metal Responsive Element (MRE) (AID 2282954); conditions: HepG2 MRE cis-reporter transcription, Attagene multiplex; actives raise or lower the signal
Method in brief: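 HepG2 cells transiently transfected with multiple cis-element reporter units measure endogenous MTF1-driven transcription. After 24 h compound exposure, reporter mRNA is quantified by RT-PCR with 6-FAM labelling, HpaI digestion and capillary electrophoresis; bidirectional fits versus DMSO.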

[19] = ATG_PXRE_CIS: Attagene CIS-FACTORIAL HepG2 Assay for human Pregnane X Receptor Element (PXRE) (AID 2282957); conditions: HepG2 Attagene CIS-FACTORIAL PXRE reporter, mRNA; actives raise or lower the signal
Method in brief: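 Cis-element reporter mRNA in human hepatoma HepG2 cells is measured 24 h post-dosing by RT-PCR, primer-extension labeling and capillary electrophoresis; gain or loss of signal is fitted relative to DMSO.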

[20] = ATG_Sox_CIS: Attagene CIS-FACTORIAL HepG2 Assay for human SRY-box transcription factor (SOX) (AID 2282960); conditions: HepG2 Attagene cis-factorial SOX reporter, mRNA; actives raise or lower the signal
Method in brief: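 HepG2, cis reporter units, 24 h exposure. Reporter mRNA: RT-PCR → FAM labelling → HpaI → CE fluorescence. Bidirectional fit vs DMSO.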

Measured: AC50

O=[N+]([O-])O.O=[N+]([O-])O.[Cd]
inactive: [5] | [6] | [7] | [8] | [9] | [11] | [15] | [16] | [17]
active: [1] 1.83 µM | [2] 0.873 µM | [3] 0.666 µM | [4] 5.97 µM | [10] 1 µM | [12] 11.1 µM | [13] 9.58 µM | [14] 1.03 µM | [18] 0.351 µM | [19] 0.872 µM | [20] 1.31 µM

C#CC1(O)CCCCC1
inactive: all assays above

CCC(=O)c1ccc(Cl)cc1
inactive: all assays above

O=[N+]([O-])c1cc([N+](=O)[O-])c2ccccc2c1
active: [2] 23.5 µM | [4] 14.5 µM | [8] 10.5 µM | [19] 8.8 µM
inactive: all other assays above

CN(C)N
inactive: all assays above

O=c1[nH]c(Cl)c(Cl)cc1Cl
active: [19] 38.7 µM
inactive: all other assays above

CN(C)C(=O)C(c1ccccc1)c1ccccc1
active: [19] 9.67 µM
inactive: all other assays above
